High-throughput results (PubChem BioAssay)
Hits are enriched below; roughly 1.5% of the tested compounds scored in any of these assays.
EBV gp42 block: Epstein-Barr virus gp42 inhibitors, primary screen, biochemical, uHTS, fluorescence polarization. inhibition, % (tested at 21.74 µM). hit rate 0.42% among 220,000. AID 1085, 2008. Glycoprotein 42 (Epstein-Barr virus (strain AG876)), Q1HVG2. Fluorescence polarization binding assay, mP read-out; in the data active = inhibition above about 50%
LANA-H2A inh: blockers of LANA interaction with H2A/H2B – biochemical, FP readout, HTS, primary screen; Protein LANA1 (Human herpesvirus 8 type P (isolate GK18)), Q9QR71; cell-free LANA-H2A/H2B peptide, fluorescence polarization; inhibition, % (test concentration not listed); hit rate 0.6% among 320,000; AID 2629, 2010; in the data active = inhibition mostly above about 10%, no sharp cut-off; inactive = mostly below about 6.7%
Keap1-Nrf2 PPI: Keap1-Nrf2 protein-protein interaction inhibitors, primary screen, biochemical, fluorescence polarization, single point; inhibition, % at 9.4 µM; Keap1 Kelch-Nrf2 peptide fluorescence polarization, 1536-well; AID 504523, 2011; Kelch-like ECH-associated protein 1 (Homo sapiens), Q14145; hit rate 0.15% among 340,000; in the data active = inhibition above about 12%;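 also: human Keap1 Kelch domain with fluorescein labeled Nrf2 9mer peptide probe; 0% = neutral control wells and 100% = peptide positive control; higher means more block of Keap1 binding to Nrf2 peptide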
Target sequence (Q14145 whole entry, looked up, the tested form may be a part): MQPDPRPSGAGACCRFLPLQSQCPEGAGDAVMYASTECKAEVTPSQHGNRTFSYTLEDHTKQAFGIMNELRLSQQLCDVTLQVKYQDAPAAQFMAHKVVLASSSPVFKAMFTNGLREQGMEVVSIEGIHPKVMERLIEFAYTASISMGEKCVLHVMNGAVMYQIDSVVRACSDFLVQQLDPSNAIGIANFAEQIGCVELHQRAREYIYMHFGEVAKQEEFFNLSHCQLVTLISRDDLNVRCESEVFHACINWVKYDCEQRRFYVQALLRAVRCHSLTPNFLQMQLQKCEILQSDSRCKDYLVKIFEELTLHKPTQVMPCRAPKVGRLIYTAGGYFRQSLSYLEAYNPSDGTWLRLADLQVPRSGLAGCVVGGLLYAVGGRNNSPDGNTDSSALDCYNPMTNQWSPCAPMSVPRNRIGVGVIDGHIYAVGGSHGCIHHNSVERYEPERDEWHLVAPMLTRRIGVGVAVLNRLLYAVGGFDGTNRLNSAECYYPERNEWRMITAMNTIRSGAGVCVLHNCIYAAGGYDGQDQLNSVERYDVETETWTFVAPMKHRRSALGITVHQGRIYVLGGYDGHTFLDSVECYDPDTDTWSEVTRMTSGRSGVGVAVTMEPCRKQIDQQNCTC
GLD-1 RNA inh: GLD-1/TGE RNA complex disruptors, primary screen, biochemical, fluorescence polarization | Female germline-specific tumor suppressor gld-1 (Caenorhabditis elegans), Q17339 | inhibition, % at 5.96 µM | AID 2280, 2010 | hit rate 0.44% among 320,000 | purified GLD-1 + fluorescein TGE RNA;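 active = percent inhibition above a per-plate cutoff, the plate mean of test compounds plus 3 SD, cut at about 30% in these data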;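 also: 0% = DMSO wells with GLD-1 and probe and 100% = wells lacking GLD-1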
LANA DNA inh: inhibitors of KSHV C-LANA binding to DNA, primary screen, biochemical, fluorescence polarization, FAM-LBS DNA, MBP-C-LANA, single point; inhibition, % at 9 µM; AID 504423, 2011; hit rate 0.078% among 340,000;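 active = highest replicate inhibition at or above 60% at 9 µM, even if other replicates fall short; inactive = all replicates below 60% inhibition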;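 also: 0% = neutral control wells and 100% = 4 µM acridine orange control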
eLon inh: inhibitors of E. coli Lon protease, primary screen, biochemical, fluorescence polarization; hit rate 0.42% among 360,000; AID 602123, 2011; inhibition, % at 7.94 µM; P0A9M0; purified E. coli Lon protease; in the data active = inhibition above about 13%, passing the limit was not always enough;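 also: 0% = enzyme with probe and DMSO and 100% = no enzyme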
GLD-1 TGE cf: GLD-1/TGE RNA binding inhibitors, retest, confirmation, biochemical, fluorescence polarization, triplicate; hit rate 10% among 550; AID 2459, 2010; shares compounds with GLD-1 RNA inh; GLD-1/FL-TGE RNA fluorescence polarization; inhibition, % at 5.96 µM;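 active = average inhibition across triplicates above the hit cutoff set in the primary screen, cut at about 32% in these data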;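 also: 0% = GLD-1 with RNA probe and DMSO and 100% = wells lacking GLD-1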
* marks the source's active call; other numbers are inactive results.

Screening COc1ccc(-n2nc(C(=O)NCC(=O)NC3CCCC(C)C3C)c3ccccc3c2=O)cc1 (stereo unspecified) returned LANA-H2A inh -5, Keap1-Nrf2 PPI 1, GLD-1 RNA inh 33*, LANA DNA inh 0, eLon inh 0 and GLD-1 TGE cf -1.
Screening Cc1ccc(-n2nc3cc(C)c(N)cc3n2)cc1 returned EBV gp42 block -6, LANA-H2A inh 7, Keap1-Nrf2 PPI -2, GLD-1 RNA inh -1, LANA DNA inh -1 and eLon inh -3.
Screening CS(=O)(=O)Nc1cccc(NC(=O)C2Cc3c(-c4ccccc4)ccnc3O2)c1 (stereo unspecified) returned eLon inh 2.
Screening COc1ccccc1Oc1c(C)oc2c(CN3CCN(CCO)CC3)c(O)ccc2c1=O returned EBV gp42 block -8, LANA-H2A inh -11, GLD-1 RNA inh 61* and GLD-1 TGE cf 1.
For O=c1c2ccccc2nc2n1CC/C2=C/N1CCN(c2cccc(C(F)(F)F)c2)CC1 the results were EBV gp42 block 5, LANA-H2A inh -6, Keap1-Nrf2 PPI 4, GLD-1 RNA inh 42*, LANA DNA inh 9, eLon inh 7 and GLD-1 TGE cf 2.
For CCCCC1=CC2=CC(=O)C(C)(OC(=O)CC)C(=O)C2=CN1CC(C)C (stereo unspecified) the results were EBV gp42 block 9, LANA-H2A inh 2, Keap1-Nrf2 PPI -3, GLD-1 RNA inh 31*, LANA DNA inh 2, eLon inh 7 and GLD-1 TGE cf 22.
CC(C)[C@H](N)C(=O)N[C@H]1CCC2C3CC=C4C[C@@H](O)CC[C@]4(C)C3CC[C@@]21C (stereo partly specified) was read as eLon inh -13.
O=C(CSc1nnc(Cc2cc(=O)[nH]c(=O)[nH]2)n1-c1ccc(Cl)cc1)NC1CCCC1 was read as EBV gp42 block 2, LANA-H2A inh -1, Keap1-Nrf2 PPI 6, GLD-1 RNA inh 37*, LANA DNA inh 7, eLon inh 10 and GLD-1 TGE cf 18.
For COc1ccc(C2CC(=O)c3cc(OC)ccc3O2)cc1 (stereo unspecified) the results were Keap1-Nrf2 PPI -4, LANA DNA inh 0 and eLon inh 10.
For CCOc1ccc2nc(SCC(=O)N3c4ccccc4Sc4ccccc43)sc2c1 the results were EBV gp42 block -3, LANA-H2A inh 1, Keap1-Nrf2 PPI -1, GLD-1 RNA inh 1, LANA DNA inh 0 and eLon inh 16.
For O=C(CSC1=Nc2ccccc2C2=NC(CC(=O)NC3CCCCC3)C(=O)N12)NCc1ccco1 (stereo unspecified) the results were EBV gp42 block -14, LANA-H2A inh 3, Keap1-Nrf2 PPI -1, GLD-1 RNA inh 35*, LANA DNA inh 3, eLon inh 11 and GLD-1 TGE cf 29.
Screening COc1ccc(CN2CC(=O)N3[C@H]4c5cc(C)ccc5OC[C@@H]4[C@H](c4ccccc4)[C@]3(C)C2=O)cc1 returned LANA-H2A inh 4, Keap1-Nrf2 PPI 1, GLD-1 RNA inh 33*, LANA DNA inh 4, eLon inh 7 and GLD-1 TGE cf 15.
For CC1(C)CC(OC(=O)c2ccco2)CC(C)(C)N1O the results were EBV gp42 block -12, LANA-H2A inh -1, Keap1-Nrf2 PPI -3, GLD-1 RNA inh 35*, LANA DNA inh 2, eLon inh 15 and GLD-1 TGE cf -6.
NC(=O)/C(=C/c1ccco1)C(N)=S was read as EBV gp42 block -5, LANA-H2A inh 0, Keap1-Nrf2 PPI -2, GLD-1 RNA inh 50*, LANA DNA inh 9, eLon inh 3 and GLD-1 TGE cf -5.
For CC(C)C1=C2OC(N)=C(C#N)C(C#N)=C2C(C)CC1 (stereo unspecified) the results were LANA-H2A inh -1, Keap1-Nrf2 PPI 1, GLD-1 RNA inh 39*, LANA DNA inh 10, eLon inh 7 and GLD-1 TGE cf 15.
For Cc1cc(Cl)ccc1C(=O)C1CCCN(C(=O)c2cncs2)C1 (stereo unspecified) the results were LANA-H2A inh 2, Keap1-Nrf2 PPI -2, GLD-1 RNA inh 7, LANA DNA inh 1 and eLon inh -1.
`Cc1cnc(CNC(=O)c2csc([C@H]3C[C@H](O)[C@@H](CO)O3)n2)cn1` gave eLon inh -9.
CCN(CC)C(=O)C1=C(C)NC(=O)NC1c1ccccc1F (stereo unspecified) was read as EBV gp42 block 10, LANA-H2A inh 3, GLD-1 RNA inh 40* and GLD-1 TGE cf 6.
`Cc1onc(-c2c(F)cccc2Cl)c1C(=O)OCC(=O)Nc1c(C)n(C)n(-c2ccccc2)c1=O` gave EBV gp42 block -9, LANA-H2A inh -3, Keap1-Nrf2 PPI 2, GLD-1 RNA inh -2, LANA DNA inh -1 and eLon inh -3.
Screening O=C(C(=O)N1CCN(c2ccccc2)CC1)c1cn(CC(=O)N2CCCCCC2)c2ccccc12 returned LANA-H2A inh 6, Keap1-Nrf2 PPI 2, GLD-1 RNA inh 31*, LANA DNA inh 0, eLon inh -1 and GLD-1 TGE cf 7.
COCCN(C(=O)COC(=O)/C=C/c1ccc(OC)c(OC)c1)c1c(N)n(Cc2ccccc2)c(=O)[nH]c1=O was read as LANA-H2A inh -2, Keap1-Nrf2 PPI 0, GLD-1 RNA inh -5, LANA DNA inh 0 and eLon inh -1.
Screening CC(C)CCn1c(O)c(N=Nc2ccccn2)c2ccccc21 returned EBV gp42 block 4, LANA-H2A inh 4, Keap1-Nrf2 PPI 0, GLD-1 RNA inh -7, LANA DNA inh -1 and eLon inh -6.
Screening Cn1c(=O)c(/C=C/c2ccccc2)nc2ccccc21 returned EBV gp42 block 15, LANA-H2A inh -3, Keap1-Nrf2 PPI 1, GLD-1 RNA inh 41*, LANA DNA inh 0, eLon inh 13 and GLD-1 TGE cf 1.
Screening CCCCCN(C(=O)CCC(=O)OCc1cccc(C)c1)c1c(N)n(CCCC)c(=O)[nH]c1=O returned LANA-H2A inh 0, Keap1-Nrf2 PPI -3, GLD-1 RNA inh -2, LANA DNA inh 2 and eLon inh 1.
